# Measured values from paper PMC7862700, “An all-to-all approach to the identification of sequence-specific readers for epigenetic DNA modifications on cytosine”.
# Tests used:
# Assay in all cases: DAPPL (digital affinity profiling via proximity ligation, sequencing); 10 mM Tris-HCl pH 7.5, 50 mM NaCl, 1 mM DTT, 4% glycerol, room temperature, 30 min; GST-TFs on glutathione beads, 16-mer random dsDNA library, 0.1% formaldehyde crosslink after washing; high values mean tight binding
# FEV = target: T1, FEV (Homo sapiens, UniProt Q99581 1-238); conditions: protein: recombinant; tags: N-terminal GST; dsDNA, one strand shown
# T1 sequence: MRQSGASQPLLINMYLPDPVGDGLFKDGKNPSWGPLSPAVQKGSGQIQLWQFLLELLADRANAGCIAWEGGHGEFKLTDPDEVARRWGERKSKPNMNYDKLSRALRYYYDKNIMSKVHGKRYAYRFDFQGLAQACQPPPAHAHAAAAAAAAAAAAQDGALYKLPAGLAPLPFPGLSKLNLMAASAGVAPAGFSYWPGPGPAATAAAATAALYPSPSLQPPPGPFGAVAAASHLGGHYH
# How it was run: (§1)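 Binding signal is each hexamer's read frequency for a factor divided by its frequency in the tag-only sample. The factors were GST-fused human transcription factors from yeast, captured on glutathione beads, DNA-barcoded and pooled with that sample. Pools were incubated with 200 nmole of a random double-stranded 16-mer DNA library in Tris/NaCl/DTT/glycerol buffer at room temperature for 30 min, then washed, crosslinked with 0.1% formaldehyde, proximity-ligated with BsaI/T4 ligase (1 h, 37 °C), PCR-amplified and sequenced on an Illumina NextSeq500.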
# ETV5 = ETV5 (Homo sapiens, UniProt P41161 1-510); conditions: protein: recombinant; tags: N-terminal GST; dsDNA, one strand shown
# How it was run: as §1
# HSF1 = HSF1 (Homo sapiens, UniProt Q00613 1-529); conditions: protein: recombinant; tags: N-terminal GST; chain copies: 3; dsDNA, one strand shown
# How it was run: as §1
# SPIC = target: T2, SPIC (Homo sapiens, UniProt Q8N5J4 1-248); conditions: protein: recombinant; tags: N-terminal GST; dsDNA, one strand shown
# T2 sequence: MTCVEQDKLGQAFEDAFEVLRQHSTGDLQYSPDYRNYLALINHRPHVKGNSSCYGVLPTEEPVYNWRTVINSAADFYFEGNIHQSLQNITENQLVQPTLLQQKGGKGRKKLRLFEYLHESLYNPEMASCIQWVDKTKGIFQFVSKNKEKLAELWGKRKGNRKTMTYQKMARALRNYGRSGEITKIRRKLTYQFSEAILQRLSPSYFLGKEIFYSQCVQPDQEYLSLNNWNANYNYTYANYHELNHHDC
# How it was run: as §1
# ELF4 = ELF4 (Homo sapiens, UniProt Q99607 1-663); conditions: protein: recombinant; tags: N-terminal GST; dsDNA, one strand shown
# How it was run: as §1
# ELK4 = target: T3, ELK4 (Homo sapiens, UniProt P28324-2 1-405); conditions: protein: recombinant; tags: N-terminal GST; dsDNA, one strand shown
# T3 sequence: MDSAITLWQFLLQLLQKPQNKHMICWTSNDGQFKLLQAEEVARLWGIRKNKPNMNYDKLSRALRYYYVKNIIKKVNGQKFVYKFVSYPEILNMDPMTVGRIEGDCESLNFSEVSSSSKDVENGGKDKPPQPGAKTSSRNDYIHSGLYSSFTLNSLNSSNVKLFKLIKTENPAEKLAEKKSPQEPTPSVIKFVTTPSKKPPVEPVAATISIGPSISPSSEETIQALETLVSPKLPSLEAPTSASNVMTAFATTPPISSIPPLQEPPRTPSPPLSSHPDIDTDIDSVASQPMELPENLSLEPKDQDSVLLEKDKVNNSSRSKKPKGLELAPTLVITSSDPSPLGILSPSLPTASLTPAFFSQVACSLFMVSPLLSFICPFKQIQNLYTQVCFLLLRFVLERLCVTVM
# How it was run: as §1
# ETV2 = target: T4, ETV2 (Homo sapiens, UniProt O00321 1-342); conditions: protein: recombinant; tags: N-terminal GST; dsDNA, one strand shown
# T4 sequence: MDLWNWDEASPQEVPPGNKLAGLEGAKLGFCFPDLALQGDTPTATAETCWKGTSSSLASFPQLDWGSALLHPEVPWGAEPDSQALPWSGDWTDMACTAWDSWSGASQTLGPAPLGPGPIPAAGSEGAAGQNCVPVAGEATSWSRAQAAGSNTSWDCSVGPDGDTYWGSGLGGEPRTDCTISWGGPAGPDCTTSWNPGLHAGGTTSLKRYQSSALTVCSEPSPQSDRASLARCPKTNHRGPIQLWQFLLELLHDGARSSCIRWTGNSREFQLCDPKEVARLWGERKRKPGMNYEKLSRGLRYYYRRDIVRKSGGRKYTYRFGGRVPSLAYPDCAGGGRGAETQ
# How it was run: as §1
# ELF3 = target: T5, ELF3 (Homo sapiens, UniProt P78545 1-371); conditions: protein: recombinant; tags: N-terminal GST; dsDNA, one strand shown
# T5 sequence: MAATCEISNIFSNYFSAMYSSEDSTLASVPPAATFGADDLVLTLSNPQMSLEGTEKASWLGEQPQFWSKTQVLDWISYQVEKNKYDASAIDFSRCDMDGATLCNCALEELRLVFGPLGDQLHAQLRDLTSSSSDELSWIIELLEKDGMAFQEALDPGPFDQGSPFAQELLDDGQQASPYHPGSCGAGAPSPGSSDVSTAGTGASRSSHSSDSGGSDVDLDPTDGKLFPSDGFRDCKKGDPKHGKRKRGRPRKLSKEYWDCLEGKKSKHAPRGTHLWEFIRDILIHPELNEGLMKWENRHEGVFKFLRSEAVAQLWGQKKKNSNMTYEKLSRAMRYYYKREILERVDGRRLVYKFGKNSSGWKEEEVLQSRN
# How it was run: as §1
# CRX = CRX (Homo sapiens, UniProt O43186 1-299); conditions: protein: recombinant; tags: N-terminal GST; dsDNA, one strand shown
# How it was run: as §1
# ETV1 = ETV1 (Homo sapiens, UniProt P50549 1-477); conditions: protein: recombinant; tags: N-terminal GST; dsDNA, one strand shown
# How it was run: as §1
# ERF = target: T6, ERF (Homo sapiens, UniProt P50548 1-548); conditions: protein: recombinant; tags: N-terminal GST; dsDNA, one strand shown
# T6 sequence: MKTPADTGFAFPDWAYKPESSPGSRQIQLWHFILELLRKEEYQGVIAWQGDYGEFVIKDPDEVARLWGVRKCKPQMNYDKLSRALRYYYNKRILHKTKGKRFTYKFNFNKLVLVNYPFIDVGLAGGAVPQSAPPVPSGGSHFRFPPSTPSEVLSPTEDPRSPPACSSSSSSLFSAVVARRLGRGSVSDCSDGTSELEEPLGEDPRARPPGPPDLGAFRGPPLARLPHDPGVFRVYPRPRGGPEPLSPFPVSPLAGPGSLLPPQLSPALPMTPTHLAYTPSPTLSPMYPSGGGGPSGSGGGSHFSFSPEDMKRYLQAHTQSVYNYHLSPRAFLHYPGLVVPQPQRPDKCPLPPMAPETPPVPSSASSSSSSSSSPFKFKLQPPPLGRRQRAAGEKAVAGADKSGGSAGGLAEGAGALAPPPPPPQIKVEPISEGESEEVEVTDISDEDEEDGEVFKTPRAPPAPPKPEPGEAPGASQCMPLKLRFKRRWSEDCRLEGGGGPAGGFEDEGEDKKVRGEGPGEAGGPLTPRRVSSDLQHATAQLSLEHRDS
# How it was run: as §1
# ETV3L = target: T7, ETV3L (Homo sapiens, UniProt Q6ZN32 1-361); conditions: protein: recombinant; tags: N-terminal GST; dsDNA, one strand shown
# T7 sequence: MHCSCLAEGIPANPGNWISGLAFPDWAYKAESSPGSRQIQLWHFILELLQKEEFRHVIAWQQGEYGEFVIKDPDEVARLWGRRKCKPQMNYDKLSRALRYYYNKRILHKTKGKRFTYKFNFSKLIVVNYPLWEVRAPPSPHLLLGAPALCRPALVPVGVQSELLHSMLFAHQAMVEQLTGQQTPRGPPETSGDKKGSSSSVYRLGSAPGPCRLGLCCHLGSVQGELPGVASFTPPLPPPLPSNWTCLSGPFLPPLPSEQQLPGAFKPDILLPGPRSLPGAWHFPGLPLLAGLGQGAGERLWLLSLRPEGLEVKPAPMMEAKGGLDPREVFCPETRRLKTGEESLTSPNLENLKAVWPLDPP
# How it was run: as §1
# ETS2 = target: T8, ETS2 (Homo sapiens, UniProt P15036 1-469); conditions: protein: recombinant; tags: N-terminal GST; dsDNA, one strand shown
# T8 sequence: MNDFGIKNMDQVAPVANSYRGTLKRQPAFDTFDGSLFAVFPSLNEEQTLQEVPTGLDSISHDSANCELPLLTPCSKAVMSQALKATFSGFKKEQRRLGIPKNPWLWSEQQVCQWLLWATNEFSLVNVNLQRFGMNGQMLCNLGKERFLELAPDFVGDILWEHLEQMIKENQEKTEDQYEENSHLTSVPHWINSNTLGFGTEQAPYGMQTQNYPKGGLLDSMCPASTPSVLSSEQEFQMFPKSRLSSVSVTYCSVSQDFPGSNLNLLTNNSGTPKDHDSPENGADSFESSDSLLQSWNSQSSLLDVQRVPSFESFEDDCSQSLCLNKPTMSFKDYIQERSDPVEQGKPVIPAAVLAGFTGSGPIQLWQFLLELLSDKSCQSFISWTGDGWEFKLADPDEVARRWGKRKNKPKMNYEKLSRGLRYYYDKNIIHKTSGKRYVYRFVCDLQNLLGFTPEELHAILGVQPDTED
# How it was run: as §1
# SPDEF = target: T9, SPDEF (Homo sapiens, UniProt O95238 1-335); conditions: protein: recombinant; tags: N-terminal GST; dsDNA, one strand shown
# T9 sequence: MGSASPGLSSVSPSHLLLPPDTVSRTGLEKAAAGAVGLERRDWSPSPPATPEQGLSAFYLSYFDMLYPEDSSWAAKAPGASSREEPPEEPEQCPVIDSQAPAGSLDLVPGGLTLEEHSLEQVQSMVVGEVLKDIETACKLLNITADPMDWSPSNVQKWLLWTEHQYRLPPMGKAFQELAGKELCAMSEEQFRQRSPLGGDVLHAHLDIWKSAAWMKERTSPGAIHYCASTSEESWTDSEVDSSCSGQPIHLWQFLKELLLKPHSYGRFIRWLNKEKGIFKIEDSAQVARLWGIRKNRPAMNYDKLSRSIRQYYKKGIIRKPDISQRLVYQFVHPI
# How it was run: as §1
# ETV7 = target: T10, ETV7 (Homo sapiens, UniProt Q9Y603 1-341); conditions: protein: recombinant; tags: N-terminal GST; dsDNA, one strand shown
# T10 sequence: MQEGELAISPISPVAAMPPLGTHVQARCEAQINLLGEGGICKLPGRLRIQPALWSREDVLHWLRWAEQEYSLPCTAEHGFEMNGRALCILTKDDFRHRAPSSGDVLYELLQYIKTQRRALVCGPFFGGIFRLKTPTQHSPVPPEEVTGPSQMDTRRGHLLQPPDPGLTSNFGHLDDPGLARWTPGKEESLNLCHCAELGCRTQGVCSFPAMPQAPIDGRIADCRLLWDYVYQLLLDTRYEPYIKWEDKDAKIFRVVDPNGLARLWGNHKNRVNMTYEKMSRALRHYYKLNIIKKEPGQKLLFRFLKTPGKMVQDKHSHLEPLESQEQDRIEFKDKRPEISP
# How it was run: as §1
# ELF5 = target: T11, ELF5 (Homo sapiens, UniProt Q9UKW6-2 1-255); conditions: protein: recombinant; tags: N-terminal GST; dsDNA, one strand shown
# T11 sequence: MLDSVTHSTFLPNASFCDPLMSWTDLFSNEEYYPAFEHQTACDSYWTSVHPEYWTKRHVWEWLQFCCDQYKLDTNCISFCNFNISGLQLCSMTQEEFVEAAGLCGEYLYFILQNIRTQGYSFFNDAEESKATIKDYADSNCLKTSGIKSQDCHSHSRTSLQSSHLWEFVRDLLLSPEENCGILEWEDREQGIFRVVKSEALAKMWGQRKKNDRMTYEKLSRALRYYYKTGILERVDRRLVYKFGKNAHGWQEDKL
# How it was run: as §1
# ETV3 = target: T12, ETV3 (Homo sapiens, UniProt P41162-2 1-143); conditions: protein: recombinant; tags: N-terminal GST; dsDNA, one strand shown
# T12 sequence: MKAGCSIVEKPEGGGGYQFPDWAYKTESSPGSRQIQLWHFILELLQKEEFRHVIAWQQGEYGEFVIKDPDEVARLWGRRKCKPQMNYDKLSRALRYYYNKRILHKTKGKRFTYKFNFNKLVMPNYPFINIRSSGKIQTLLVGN
# How it was run: as §1
# ETV6 = ETV6 (Homo sapiens, UniProt P41212 1-452); conditions: protein: recombinant; tags: N-terminal GST; dsDNA, one strand shown
# How it was run: as §1
# Sequence of ETV1 (P50549 whole entry): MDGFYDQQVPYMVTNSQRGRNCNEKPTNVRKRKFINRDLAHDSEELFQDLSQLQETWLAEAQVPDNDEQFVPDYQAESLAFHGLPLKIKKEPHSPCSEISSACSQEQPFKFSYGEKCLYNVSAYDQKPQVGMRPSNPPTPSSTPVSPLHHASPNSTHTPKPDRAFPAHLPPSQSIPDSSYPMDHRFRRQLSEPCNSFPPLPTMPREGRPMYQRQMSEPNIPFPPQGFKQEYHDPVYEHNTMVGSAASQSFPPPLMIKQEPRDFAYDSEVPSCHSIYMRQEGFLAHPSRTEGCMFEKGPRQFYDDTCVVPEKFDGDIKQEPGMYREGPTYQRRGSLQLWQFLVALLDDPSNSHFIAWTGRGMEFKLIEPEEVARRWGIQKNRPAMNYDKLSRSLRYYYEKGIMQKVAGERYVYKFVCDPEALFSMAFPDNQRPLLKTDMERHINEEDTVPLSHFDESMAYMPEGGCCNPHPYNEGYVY
# Sequence of HSF1 (Q00613 whole entry): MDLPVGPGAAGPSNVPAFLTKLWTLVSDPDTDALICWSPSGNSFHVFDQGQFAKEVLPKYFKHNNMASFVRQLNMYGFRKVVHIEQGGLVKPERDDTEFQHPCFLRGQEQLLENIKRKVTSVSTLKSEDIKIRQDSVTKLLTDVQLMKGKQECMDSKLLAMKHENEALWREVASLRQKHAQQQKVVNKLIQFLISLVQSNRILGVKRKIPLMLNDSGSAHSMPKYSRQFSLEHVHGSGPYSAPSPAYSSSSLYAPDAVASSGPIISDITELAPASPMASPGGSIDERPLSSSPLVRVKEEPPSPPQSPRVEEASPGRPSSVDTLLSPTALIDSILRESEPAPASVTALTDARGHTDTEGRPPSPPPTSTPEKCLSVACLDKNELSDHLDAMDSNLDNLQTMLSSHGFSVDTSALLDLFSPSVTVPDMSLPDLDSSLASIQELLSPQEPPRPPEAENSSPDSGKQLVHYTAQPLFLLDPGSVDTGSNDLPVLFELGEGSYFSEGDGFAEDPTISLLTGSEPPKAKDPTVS
# Sequence of ETV6 (P41212 whole entry): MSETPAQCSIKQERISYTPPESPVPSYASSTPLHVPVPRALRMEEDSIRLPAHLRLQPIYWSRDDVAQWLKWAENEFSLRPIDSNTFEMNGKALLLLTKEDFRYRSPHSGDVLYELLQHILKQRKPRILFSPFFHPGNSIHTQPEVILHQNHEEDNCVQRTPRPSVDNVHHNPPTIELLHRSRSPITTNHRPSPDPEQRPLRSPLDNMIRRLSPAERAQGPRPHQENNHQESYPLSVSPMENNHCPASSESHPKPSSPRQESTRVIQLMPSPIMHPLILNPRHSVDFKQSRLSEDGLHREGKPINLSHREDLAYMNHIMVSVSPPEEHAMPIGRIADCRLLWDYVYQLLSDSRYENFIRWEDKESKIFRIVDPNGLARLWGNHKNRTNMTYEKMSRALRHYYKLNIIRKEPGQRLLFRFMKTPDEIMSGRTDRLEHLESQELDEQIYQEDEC
# Sequence of CRX (O43186 whole entry): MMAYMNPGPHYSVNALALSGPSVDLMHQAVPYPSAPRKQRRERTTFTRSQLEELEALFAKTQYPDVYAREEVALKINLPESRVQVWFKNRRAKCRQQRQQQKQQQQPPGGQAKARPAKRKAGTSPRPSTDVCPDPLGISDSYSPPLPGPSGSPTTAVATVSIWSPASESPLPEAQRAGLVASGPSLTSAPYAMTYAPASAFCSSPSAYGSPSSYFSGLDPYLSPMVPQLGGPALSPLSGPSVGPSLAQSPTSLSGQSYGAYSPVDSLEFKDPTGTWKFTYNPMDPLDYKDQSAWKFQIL
# Sequence of ETV5 (P41161 whole entry): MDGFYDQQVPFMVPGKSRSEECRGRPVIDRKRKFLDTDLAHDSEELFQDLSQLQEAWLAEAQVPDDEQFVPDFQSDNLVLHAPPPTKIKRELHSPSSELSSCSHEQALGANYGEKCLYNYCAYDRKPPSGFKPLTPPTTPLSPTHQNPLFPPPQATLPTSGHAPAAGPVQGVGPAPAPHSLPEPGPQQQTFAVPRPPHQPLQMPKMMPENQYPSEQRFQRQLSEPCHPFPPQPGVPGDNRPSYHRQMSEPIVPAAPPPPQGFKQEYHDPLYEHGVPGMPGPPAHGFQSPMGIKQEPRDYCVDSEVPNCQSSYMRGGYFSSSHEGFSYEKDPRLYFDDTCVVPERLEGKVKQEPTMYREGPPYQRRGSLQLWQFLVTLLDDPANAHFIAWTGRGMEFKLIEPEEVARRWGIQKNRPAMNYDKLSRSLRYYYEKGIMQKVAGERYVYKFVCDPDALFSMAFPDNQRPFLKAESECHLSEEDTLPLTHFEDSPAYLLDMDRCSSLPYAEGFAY
# Sequence of ELF4 (Q99607 whole entry): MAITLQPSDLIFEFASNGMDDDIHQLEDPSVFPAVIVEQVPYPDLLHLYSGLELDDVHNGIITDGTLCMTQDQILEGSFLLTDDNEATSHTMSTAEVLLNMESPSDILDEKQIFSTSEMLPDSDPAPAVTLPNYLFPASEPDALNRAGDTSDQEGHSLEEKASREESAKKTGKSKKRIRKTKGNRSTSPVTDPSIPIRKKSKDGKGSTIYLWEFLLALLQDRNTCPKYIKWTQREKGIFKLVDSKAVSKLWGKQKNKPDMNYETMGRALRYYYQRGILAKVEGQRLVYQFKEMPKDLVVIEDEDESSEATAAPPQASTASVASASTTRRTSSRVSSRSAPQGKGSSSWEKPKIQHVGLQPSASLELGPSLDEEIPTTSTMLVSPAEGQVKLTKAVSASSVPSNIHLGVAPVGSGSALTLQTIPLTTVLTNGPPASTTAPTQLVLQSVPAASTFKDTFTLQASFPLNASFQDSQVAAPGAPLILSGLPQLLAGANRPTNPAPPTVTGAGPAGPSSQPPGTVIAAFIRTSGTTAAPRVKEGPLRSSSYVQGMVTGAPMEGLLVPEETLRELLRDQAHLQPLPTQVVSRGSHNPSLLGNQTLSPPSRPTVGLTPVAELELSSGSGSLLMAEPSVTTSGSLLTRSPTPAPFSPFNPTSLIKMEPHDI
sequence,measurement,setting,value
TCTTTC,binding signal,FEV,"1.39 fold enrichment (6-mer frequency, TF over GST control)"
same,binding signal,ETV5,"1.36 fold enrichment (6-mer frequency, TF over GST control)"
same,binding signal,HSF1,"1.82 fold enrichment (6-mer frequency, TF over GST control)"
same,binding signal,SPIC,"1.31 fold enrichment (6-mer frequency, TF over GST control)"
same,binding signal,ELF4,"1.32 fold enrichment (6-mer frequency, TF over GST control)"
same,binding signal,ELK4,"1.46 fold enrichment (6-mer frequency, TF over GST control)"
same,binding signal,ETV2,"1.42 fold enrichment (6-mer frequency, TF over GST control)"
same,binding signal,ELF3,"1.19 fold enrichment (6-mer frequency, TF over GST control)"
same,binding signal,CRX,"1.41 fold enrichment (6-mer frequency, TF over GST control)"
same,binding signal,ETV1,"1.47 fold enrichment (6-mer frequency, TF over GST control)"
same,binding signal,ERF,"1.33 fold enrichment (6-mer frequency, TF over GST control)"
same,binding signal,ETV3L,"1.39 fold enrichment (6-mer frequency, TF over GST control)"
same,binding signal,ETS2,"1.43 fold enrichment (6-mer frequency, TF over GST control)"
same,binding signal,SPDEF,"1.44 fold enrichment (6-mer frequency, TF over GST control)"
same,binding signal,ETV7,"1.27 fold enrichment (6-mer frequency, TF over GST control)"
same,binding signal,ELF5,"1.48 fold enrichment (6-mer frequency, TF over GST control)"
same,binding signal,ETV3,"1.44 fold enrichment (6-mer frequency, TF over GST control)"
same,binding signal,ETV6,"1.38 fold enrichment (6-mer frequency, TF over GST control)"
